Reference: PubChem BioAssay (NCATS)
Records with an inconclusive call do not appear. A number with no mark means an inactive call. The source made the active and inactive calls. Calls come from the whole dose curve; as a rule, active = well fitted cell-killing curve with a large enough effect; inconclusive = small, poorly fitted or top-dose-only effect, or effect the other way; inactive = no such curve, though single readings can be large or run the other way.

assay: Quantitative High-Throughput drug screen in 47 multiple myeloma cell lines against the NCATS MIPE library collection: KMS12BM_JCRB cell viability assay (AID 1918971); conditions: KMS12BM myeloma viability, CellTiter-Glo ATP, 48 h; series mostly up to 45.8 µM; viability, % of DMSO: at the top concentration; note: nearly all actives have a fitted effect of over 35% in size;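 for viability, % of DMSO: 100% = DMSO-only wells and 0% = media-only wells without cells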
How it was run: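 Approved and investigational drugs from MIPE 4.0 were added by pin tool to 500 cells per well. After 48 hours at 37C, ATP-based CellTiter-Glo luminescence indicated remaining viability.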
Potency is the fitted concentration of half-maximal effect.

| Compound | Potency | viability, % of DMSO [%] |
| --- | --- | --- |
| Cc1cc(CS(=O)(=O)c2ccccc2)cc(OCc2ccc(CN3CCC[C@H]3CO)cc2)c1 | 16.6 µM (active) | – |
| Cc1cccc(Nc2nc(N[C@@H]3CCCC[C@H]3N)ncc2C(N)=O)c1 | 14.8 µM (active) | – |
| C=C1[C@H](n2cnc3c(=O)[nH]c(N)nc32)C[C@H](O)[C@H]1CO | 0.418 µM (active) | – |
| FC(F)(F)c1ccc(C=Cc2nc(COc3ccc(CCCCn4ccnn4)cc3)co2)cc1 | 0.0526 µM (active) | – |
| O=C1Nc2ccc(I)cc2C1=Cc1cc(Br)c(O)c(Br)c1 | 16.6 µM (active) | – |
| CCOC(=O)[C@H]1O[C@H]1C(=O)N[C@@H](CC(C)C)C(=O)NCCC(C)C | 10.5 µM (active) | – |
| OC(c1cc(C(F)(F)F)nc2c(C(F)(F)F)cccc12)C1CCCCN1 (stereo unspecified) | 26.4 µM (active) | – |
| CCC(=O)NCC[C@@H]1CCc2ccc3c(c21)CCO3 | – | 117 |
| CSc1cccc(Nc2ncc3cc(-c4c(Cl)cccc4Cl)c(=O)n(C)c3n2)c1 | 1.32 µM (active) | – |
| Cc1ccc(NC(=O)Nc2cc(C(F)(F)F)ccc2F)cc1Nc1ccc2c(c1)NC(=O)C2=Cc1ccc[nH]1 | 26.4 µM (active) | – |
| CN1[C@H]2CC[C@H]1CC(OC(=O)c1c[nH]c3ccccc13)C2 (stereo partly specified) | – | 118 |
| CCC(=C(CC)c1ccc(O)cc1)c1ccc(O)cc1 | 13.2 µM (active) | – |
| Cc1c(-c2cccc3c(CCCOc4cccc5ccccc45)c(C(=O)O)n(Cc4cccnc4)c23)c(COc2ccc(N3CCN([S+](=O)([O-])N(C)C)CC3)cc2)nn1C | 23.5 µM (active) | – |
| COc1ccnc(CS(=O)c2nc3ccc(OC(F)F)cc3[nH]2)c1OC (stereo unspecified) | – | 152 |
| C[C@@H]1CC=CC=CC=CC=C[C@@H](O[C@@H]2O[C@H](C)[C@@H](O)[C@H](N)[C@H]2O)C[C@@H]2O[C@](O)(C[C@@H](O)C[C@@H]3O[C@@H]3C=CC(=O)O1)C[C@H](O)[C@@H]2C(=O)O | 10.5 µM (active) | – |
| CC(C)c1c(C(=O)Nc2ccccc2)c(-c2ccccc2)c(-c2ccc(F)cc2)n1CC[C@H](O)C[C@@H](O)CC(=O)O | 13.2 µM (active) | – |
| O=C(O)Cc1cccc(OCCCN(Cc2cccc(C(F)(F)F)c2Cl)CC(c2ccccc2)c2ccccc2)c1 | 3.32 µM (active) | – |
| NC[C@H]1O[C@H](O[C@@H]2[C@@H](O)[C@@H](O[C@H]3O[C@H](CO)[C@@H](O)[C@H](N)[C@@H]3O)[C@H](N)C[C@@H]2N)[C@H](O)[C@@H](O)[C@H]1O | – | 125 |
| COc1nccc(-c2c(-c3ccc(F)cc3)ncn2C2CCC(O)CC2)n1 (stereo unspecified) | 20.9 µM (active) | – |
| CC1(COc2ccc3c(c2)ncn3-c2ccc3cccc(N4CCC(N)CC4)c3n2)COC1 | 11.8 µM (active) | – |
| NCc1c[nH]c(=S)n1[C@H]1CCc2c(F)cc(F)cc2C1 | 13.2 µM (active) | – |
